High-throughput results (PubChem)
Cycloheximide cs: counter-screen hit for Shiga toxin inhibitors, cycloheximide | actives 12% (n = 300,000) | max response, % | AID 2314 | cell reporter, cycloheximide protein synthesis inhibition counterscreen; in the data active = max response mostly above about 13%, no sharp cut-off; inactive = mostly below about 14%; also: read at 38.3 µM for the half of the compounds with a filed dose
Pf growth 48h: P. falciparum growth inhibition at 48 hours (one generation). actives 5.9% (n = 310,000). P. falciparum luciferase growth in erythrocytes, 48 h. Potency, µM (series often up to 28.7 µM), usual class: inhibitors. AID 504832
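Luminescence readout; reporter = integrated firefly luciferase in P. falciparum. RBC culture at 2% hematocrit, 0.1% parasitemia final, 37 C/5% CO2; decreased signal taken as growth inhibition.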
Pf growth 96h: P. falciparum growth inhibition at 96 hours | P. falciparum luciferase reporter growth, 96 h | Potency, µM (titrated, usually from 28.7 µM), most hits filed as inhibitors | actives 6.9% (n = 320,000)
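Two-generation exposure (96 h) targets delayed-death phenotype. Reporter parasites carrying integrated firefly luciferase, in red cells at 2% hematocrit and 0.05% parasitemia final, kept at 37 C, 5% CO2; luminescence loss indicates inhibition.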
HCMV antiviral: blocks human cytomegalovirus replication; HFF cells, HCMV-luciferase reporter, 72 h; stronger effect = lower value; activity change, negative = inhibition, % at 57.5 µM; actives 4.5% (n = 410,000); in the data active = activity change below about -60%; inconclusive = no clear call, values can overlap the other calls; inactive = above about -39%
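Inhibition of viral replication was scored as loss of reporter luminescence in HFFs infected with HCMV-luciferase (MOI 1 PFU/cell) for 72 h; compounds tested at 2 doses, normalized to buffer and Salinomycin controls.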
HCV inhibitor: blocks hepatitis C virus | Huh7.5.1 HCVcc-Cre infection, luciferase reporter, 44 h | Potency, µM (highest dose often 41.8 µM), most hits filed as inhibitors | actives 3.4% (n = 340,000) | AID 651820
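Compounds are dispensed onto cells plated 4 h earlier at 1,000 per well, with HCVcc-Cre virus (about 0.5 moi) added next. Following 44 h of culture, luminescent signal is measured for 15 sec after 15 min with substrate at room temperature.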
Shiga toxin inh: blocks Shiga toxin action in Vero cells; Vero cells, Shiga toxin protein synthesis inhibition reporter; inhibition, % at 38.7 µM; actives 9.2% (n = 290,000); in the data active = inhibition mostly above about 28%, no sharp cut-off; inactive = mostly below about 43%
A number is an active result; . = inactive; ? = inconclusive; / = not tested or not shown; + = active, no number. An excerpt weighted towards active compounds, which were near 21% of everything screened. Unless noted, calls follow the shape of the dose curve; as a rule, active = well fitted inhibition curve with a large enough effect; inconclusive = small, poorly fitted or top-dose-only effect, or another doubt; inactive = no such curve, though single readings can be large or run the other way.

SMILES | Cycloheximide cs | Pf growth 48h | Pf growth 96h | HCMV antiviral | HCV inhibitor | Shiga toxin inh
O=C(CCC(=O)N1CCSc2ccccc21)NCc1ccc(Cl)cc1 | . | ? | . | . | . | .
O=[N+]([O-])c1ccc(/C=N/N2CCN(c3ccncc3S(=O)(=O)N3CCCCC3)CC2)cc1 | . | ? | 4.15µM | . | . | .
Cc1ccc(S(=O)(=O)N2CCCCC2)cc1NC(=O)CCCOc1ccccc1 | / | ? | ? | . | 10µM | /
Cn1cccc1/C=C1\CC(C(C)(C)C)C/C(=C\c2cccn2C)C1=O (centres undefined) | . | / | . | . | 2.5µM | .
COc1ccc(CN(C(=O)COc2ccccc2OC)C2CCS(=O)(=O)C2)cc1 (centres undefined) | / | / | / | . | / | /
CC1(C)CC(NC(=O)COc2ccc3c4c(c(=O)oc3c2)CCCC4)CC(C)(C)N1 | . | ? | ? | . | ? | .
O=C(Cn1c(C(=O)NCc2ccco2)cc2sccc21)c1ccccc1 | 24 | ? | . | . | . | .
Cc1cccc(NC(=O)CSCC(=O)Nc2cc(Cl)ccc2N2CCOCC2)c1 | / | 12µM | ? | ? | ? | /
S=C(c1ccc(N2CCCC2)cc1)N1CCCCC1 | 52 | . | / | . | . | 112
CCOc1ccc(S(=O)(=O)N2CCN(c3cc(Cl)ccc3Cl)CC2)c2ccccc12 | / | / | / | . | / | /
COc1cccc(NC(=O)Nc2cc(NC(=O)Nc3cccc(OC)c3)c(C)nc2C)c1 | . | . | ? | ? | ? | .
Cn1nnnc1SCCNCc1ccc(OCc2ccccc2Cl)cc1 | / | / | / | -104.7 | / | /
C=CCN1C[C@H](COC(=O)c2ccc(C)c(C)c2)Oc2cccc(F)c2S1(=O)=O | / | / | / | . | / | /
O=C(COC(=O)c1cc(-c2ccc(Cl)s2)nc2ccccc12)NCc1ccco1 | 15.8 | . | / | . | . | .
CC(O)(c1ccc(F)c(F)c1)c1nc(/C=C/c2ccc(C(F)(F)F)cc2)cs1 (centres undefined) | / | / | / | . | / | /
COc1cc(-c2nc3ccc(Cl)cn3c2Nc2ccc3c(c2)OCO3)ccc1O | / | / | / | . | / | /
COc1ccccc1C(=O)NCCC(=O)N1CCCCC1 | . | . | . | . | . | .
Cc1ccc(S(=O)(=O)NC2c3cccc4cccc(c34)C2Sc2n[nH]c(N)n2)cc1 (centres undefined) | . | ? | ? | . | ? | .
COc1ccc(Cl)cc1-c1nc(SCC(N)=O)n[nH]1 | . | . | . | . | ? | .
CC1CN(S(=O)(=O)c2cccc(C(=O)NCCC3=CCCCC3)c2)CC(C)O1 (centres undefined) | / | ? | ? | . | ? | /
COc1ccc(OC)c(CNS(=O)(=O)c2ccc3c(c2)CCCN3C(C)=O)c1 | / | / | / | . | / | /
CCCNc1nc2c(c(=O)n(C)c(=O)n2C)n1Cc1ccc(F)cc1 | . | . | . | . | 11.2µM | .
CS(=O)(=O)N(CC(=O)NCC1CCCO1)c1ccc(Cl)c(Cl)c1 (centres undefined) | . | / | . | . | . | .
O=C(O)c1ccc(-n2cccn2)c([N+](=O)[O-])c1 | . | . | . | ? | . | .
COc1ccc(N2CCN(C(=O)Cn3c(=O)[nH]c4ccccc4c3=O)CC2)cc1 | . | . | 10µM | . | / | .
SMILES | Cycloheximide cs | Pf growth 48h | Pf growth 96h | HCMV antiviral | HCV inhibitor | Shiga toxin inh
O=C(Nc1nnc2n1CCS2)c1ccccc1 | / | / | / | -67.5 | / | /
O=C(NNc1ccccc1[N+](=O)[O-])Nc1cccc(Cl)c1 | 47 | . | ? | ? | . | 81
Cc1ccc2nc(-c3cccc(-c4cccc(Cl)c4)c3)c(NCc3ccccc3)n2c1 | / | 7.38µM | 10.4µM | . | . | /
O=C(NCCc1ccccc1)c1nc2nc(-c3cccs3)cc(C(F)(F)F)n2n1 | 41 | . | ? | . | 10µM | +
CCn1c(CN2CCOCC2)nc2cc(NC(=O)c3cccc([N+](=O)[O-])c3)ccc21 | / | / | / | . | / | /
NC(=O)C1CCCN(Cc2c(C(=O)N3CCc4ccccc4C3)nc3ccc(Cl)cn23)C1 (centres undefined) | . | ? | ? | . | . | .
COc1ccc(Cl)cc1C(=O)NCCN(C)C | . | / | . | . | . | .
CC1CCCCN1C(=O)C1CCN(c2nc(-c3ccccc3)nc3c2CCC3)CC1 (centres undefined) | . | 7.38µM | ? | ? | 3.98µM | .
Cc1ccc(CNC(=O)c2cc(C3CC3)nc3c2c(C)nn3-c2cccc(Cl)c2C)cc1 | / | / | / | . | / | /
COc1ccccc1CNC(=O)c1cccc(NC(=O)c2ccccc2)c1 | . | ? | . | ? | 14.1µM | .
O=C(Nc1ccccc1)Nc1ccc2nnsc2c1 | 36 | . | ? | . | . | 61
Cc1ccc(NS(=O)(=O)c2cc(C(=O)Nc3cccc([N+](=O)[O-])c3)ccc2C)cc1 | . | ? | . | . | ? | .
CCc1cc(=O)oc2cc(C)cc(OC(C)C(=O)NCCCN3CCCC3=O)c12 (centres undefined) | . | ? | ? | ? | . | .
CCCn1c(C)cc(C(=O)COc2ccc(-c3nnco3)cc2)c1C | 42 | ? | ? | . | ? | 67
Cn1c(=O)oc2cc(S(=O)(=O)N3CCC(C(=O)N4CCN(c5ccccc5)CC4)CC3)ccc21 | . | . | ? | ? | . | .
O=C(N/N=C/c1c[nH]c2ccccc12)c1cc(Cl)ccc1O | 45.3 | . | . | . | . | 43.9
CC(C)(C)CC(=O)Nc1ccc(-c2cn3cccnc3n2)cc1 | 38.8 | . | . | . | . | 72.1
O=C(NCCc1ccccc1)c1ccccc1NC(=O)C1CC=CCC1C(=O)O (centres undefined) | 61.3 | . | . | . | . | 69.8
CCCNC(=S)N1CCN(c2nc(C)nc3sc4c(c23)CCCC4)CC1 | . | ? | . | ? | ? | .
CCOC(=O)Cn1c(=O)oc2cc(S(=O)(=O)N3CCN(c4ccccc4F)CC3)ccc21 | / | / | / | . | / | /
COc1ccc(C)cc1NC(=O)CSCc1ccccc1C | . | . | . | . | ? | /
COc1ccc(-c2nn(-c3ccccc3)cc2C(=O)NC(=S)Nc2cc(Cl)ccc2Cl)cc1 | . | 2.94µM | 5.22µM | . | . | .
COc1ccccc1NC(=O)CCC(=O)OCC(=O)c1ccc(C)c([N+](=O)[O-])c1 | . | . | . | . | . | .
Cc1ccnc(SCc2nc3ccccc3s2)n1 | 32 | / | . | . | . | 62
COCCN1C(=O)/C(=C/c2ccc(OCc3ccc(C(=O)O)cc3)c(OC)c2)SC1=Nc1ccccc1 | . | 12µM | 8.3µM | ? | . | .
SMILES | Cycloheximide cs | Pf growth 48h | Pf growth 96h | HCMV antiviral | HCV inhibitor | Shiga toxin inh
O=C1c2ccccc2NC(c2ccc(Cl)cc2Cl)N1Cc1ccccc1 (centres undefined) | . | / | ? | . | ? | .
Cc1cc(C)c2c(N=NN3CCCCC3)[nH]nc2n1 | 38.3 | . | . | . | ? | 41.2
Cn1nc(C(=O)Nc2nc3ccccc3[nH]2)ccc1=O | 46 | . | . | . | . | 84
Clc1ccc(-c2cn3c(n2)CCC3)cc1 | 28 | . | . | . | ? | .
CN(C)c1ccc(NC(=O)Nc2ccc3snnc3c2)cc1 | 27 | . | . | . | . | 45
CC(Oc1ccccc1F)C(=O)NNC(=O)Cc1ccc(S(=O)(=O)N2CCOCC2)s1 (centres undefined) | / | / | / | . | . | /
Cn1cccc1/C=C1\Cc2ccccc2C1=O | 42 | . | . | . | ? | +
